According to PubChem BioAssay (EPA / NIEHS):
Inconclusive results are not listed. Activity calls are given as the source filed them. How the source made its calls, unless noted: active means hit-call score of the fitted dose curve at least 0.9, where 1 is the maximum; inconclusive means response in the unintended direction; inactive means score below 0.9.

System: Brachyury (BRA) Protein Expression, Deisenroth Lab, TBXT (gene 6862)
Assay: CCTE_Deisenroth_DEVTOX-GLR_legacy_Bra: (Legacy) CCTE's DevTox GLR-Endo Assay Evaluation of Brachyury (BRA) Protein Expression, Deisenroth Lab (AID 2284329; active means hit-call score of the fitted dose curve at least 0.9, where 1 is the maximum; inactive means score below 0.9)
Settings: not given
Procedure, shortened: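 Percent Bra-positive cells, scored by high-content imaging against a threshold of 5x BMAD over the undifferentiated control median, with the 0.2% DMSO median subtracted. RUES2-GLR cultures were dosed twice at 24 h intervals across a 48 h differentiation, at 1 nM–200 uM in ten steps, with n=4 replicates.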

| Compound | outcome |
| --- | --- |
| O=C(O)c1cccnc1 | inactive |
| CC(=O)CC(c1ccccc1)c1c(O)c2ccccc2oc1=O (stereo unspecified) | inactive |
| Cc1cn([C@H]2C=C[C@@H](CO)O2)c(=O)[nH]c1=O | inactive |

System: not listed separately
Assay: CCTE_Deisenroth_DEVTOX-GLR_legacy_CellCount: (Legacy) Viability Assessment in CCTE's DevTox GLR-Endo Assay, Deisenroth Lab (AID 2284331; active means hit-call score of the fitted dose curve at least 0.9, where 1 is the maximum; inactive means score below 0.9)
Settings: actives raise or lower the signal
Procedure, shortened: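 RUES2-GLR human pluripotent cells were seeded 24 h, then differentiated 48 h with two compound doses at 24 h intervals (10-point, 1 nM - 200 uM). Fixed nuclei were imaged and counted; bidirectional fitting versus 0.2% DMSO.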

| Compound | outcome |
| --- | --- |
| O=C(O)c1cccnc1 | inactive |
| O=C1NC(=O)C(c2ccccc2)(c2ccccc2)N1 | inactive |
| CC(=O)CC(c1ccccc1)c1c(O)c2ccccc2oc1=O (stereo unspecified) | inactive |
| Cc1cn([C@H]2C=C[C@@H](CO)O2)c(=O)[nH]c1=O | inactive |

System: not listed separately
Assay: IUF_NPC1_cytotoxicity_72hr: Cytotoxicity Assessment at 72 hours in the Leibniz Research Institute for Environmental Medicine (IUF) Neural Progenitor Cell Proliferation Assay (NPC1) (AID 2284332);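 further: rising LDH signal means more cytotoxicity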
Settings: not given
Procedure, shortened: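 Readout is fluorescence from LDH-dependent resazurin conversion, sampled from culture medium after compound contact lasting 72 h. Each well holds one 0.25-0.35 mm human progenitor sphere kept at 37C, 5% CO2 with EGF and FGF.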

| Compound | outcome |
| --- | --- |
| O=C1NC(=O)C(c2ccccc2)(c2ccccc2)N1 | inactive |
| OCC(O)CO | inactive |
| CC(=O)CC(c1ccccc1)c1c(O)c2ccccc2oc1=O (stereo unspecified) | inactive |

System: not listed separately
Assay: VALA_TUBIPS_Antagonist_CellCount: Viability Assessment in the VALA Sciences human iPS-derived Endothelial Tubule Formation (TUBIPS) Antagonism Assay (AID 2284335)
Settings: not given

| Compound | outcome | AC50 |
| --- | --- | --- |
| COC(=O)[C@H]1[C@H]2C[C@@H]3c4[nH]c5cc(OC)ccc5c4CCN3C[C@H]2C[C@@H](OC(=O)c2cc(OC)c(OC)c(OC)c2)[C@@H]1OC | inactive |  |
| Cc1ccc(-c2cc(C(F)(F)F)nn2-c2ccc(S(N)(=O)=O)cc2)cc1 | inactive |  |
| O=C1OC(c2ccc(O)cc2)(c2ccc(O)cc2)c2ccccc21 | inactive |  |
| Nc1nc(Cl)nc2c1ncn2[C@H]1C[C@H](O)[C@@H](CO)O1 |  | 0.956 µM (active) |

System: not listed separately
Assay: VALA_MIGHUV1_ScratchOnly_WoundArea: VALA Sciences human Umbilical Vein Endothelial Cell Migration (MIGHUV) Assay, Area of Scratch Wound Inhibited Recovery (AID 2284336)
Settings: not given
Procedure, shortened: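 Wound area remaining after 24 h recovery imaged by Hoechst nuclear fluorescence in scratched HUVEC cultures, chemicals added within 30 min of scratching across a 6-point series. Gain of signal fitted against 0.1% DMSO; cytochalasin D positive control.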

| Compound | outcome | AC50 |
| --- | --- | --- |
| COC(=O)[C@H]1[C@H]2C[C@@H]3c4[nH]c5cc(OC)ccc5c4CCN3C[C@H]2C[C@@H](OC(=O)c2cc(OC)c(OC)c(OC)c2)[C@@H]1OC | inactive |  |
| Cc1ccc(-c2cc(C(F)(F)F)nn2-c2ccc(S(N)(=O)=O)cc2)cc1 | inactive |  |
| O=C1OC(c2ccc(O)cc2)(c2ccc(O)cc2)c2ccccc21 |  | 75.4 µM (active) |
| Nc1nc(Cl)nc2c1ncn2[C@H]1C[C@H](O)[C@@H](CO)O1 |  | 23.2 µM (active) |

System: not listed separately
Assay: VALA_TUBHUV_Agonist_TubuleLength: VALA Sciences human Umbilical Vein Endothelial Tubule Formation (TUBHUV) Agonism Assay (AID 2284337)
Settings: not given
Procedure, shortened: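 Tubule length quantified by CD31 immunofluorescence imaging after fixation. HUVEC-HDF co-cultures (1:3) pre-grown 3 days with 10 ng/ml VEGF, then dosed 3 days in VEGF medium; 0.1 % DMSO vehicle baseline.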

| Compound | outcome | AC50 |
| --- | --- | --- |
| COC(=O)[C@H]1[C@H]2C[C@@H]3c4[nH]c5cc(OC)ccc5c4CCN3C[C@H]2C[C@@H](OC(=O)c2cc(OC)c(OC)c(OC)c2)[C@@H]1OC | inactive |  |
| Nc1nc(Cl)nc2c1ncn2[C@H]1C[C@H](O)[C@@H](CO)O1 |  | 15.2 µM (active) |
| CCCCC(CC)COP(=O)(OCC(CC)CCCC)OCC(CC)CCCC (stereo unspecified) | inactive |  |

System: not listed separately
Assay: VALA_TUBIPS_Agonist_CellCount: Viability Assessment in the VALA Sciences human iPS-derived Endothelial Tubule Formation (TUBIPS) Agonism Assay (AID 2284338)
Settings: not given

| Compound | outcome | AC50 |
| --- | --- | --- |
| COC(=O)[C@H]1[C@H]2C[C@@H]3c4[nH]c5cc(OC)ccc5c4CCN3C[C@H]2C[C@@H](OC(=O)c2cc(OC)c(OC)c(OC)c2)[C@@H]1OC | inactive |  |
| Cc1ccc(-c2cc(C(F)(F)F)nn2-c2ccc(S(N)(=O)=O)cc2)cc1 | inactive |  |
| O=C1OC(c2ccc(O)cc2)(c2ccc(O)cc2)c2ccccc21 | inactive |  |
| Nc1nc(Cl)nc2c1ncn2[C@H]1C[C@H](O)[C@@H](CO)O1 |  | 0.23 µM (active) |
| CCCCC(CC)COP(=O)(OCC(CC)CCCC)OCC(CC)CCCC (stereo unspecified) |  | 0.00227 µM (active) |
